The values below come from PubChem BioAssay (EPA / NIEHS).

For orientation: AC50 means the midpoint of the concentration-response curve, whichever way the signal moves.

SMILES strings stand for the structures. “And” between values parts separate entries of the source, which are not always exact repeats. Equal values may be shown once. Where a structure was tested more than once in an assay, its records may differ in their call. The source made the active and inactive calls. The calls were made as follows: active = hit-call score of the fitted dose curve at least 0.9, where 1 is the maximum; inactive = score below 0.9.

Read-out in test [1]: serum amyloid A (SAA), SAA1 (gene 6288)
The test can be described thus: BSK_CASM3C_SAA: BioMAP Diversity Plus: CASM3C Assay for serum amyloid A (SAA) Biomarker Activity (AID 2283049).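 Also: SAA protein level quantified by ELISA.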 The settings on record: primary human coronary artery smooth muscle cells; actives raise or lower the signal.

Test [2] can be described thus: BSK_CASM3C_SRB: Viability Assessment in the BioMAP Diversity Plus: CASM3C Assay (AID 2283050).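 Also: cells exposed to compound for 24 h.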 Conditions: primary human coronary artery smooth muscle cells.
Read-out in test [3]: Thrombomodulin, THBD (gene 7056)
The test can be described thus: BSK_CASM3C_Thrombomodulin: BioMAP Diversity Plus: CASM3C Assay for Thrombomodulin Biomarker Activity (AID 2283051).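 Also: thrombomodulin protein level measured by ELISA 24 h after dosing.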 The settings on record: primary human coronary artery smooth muscle cells; actives raise or lower the signal.

Read-out in test [4]: Tissue Factor, F3 (gene 2152)
The test can be described thus: BSK_CASM3C_TissueFactor: BioMAP Diversity Plus: CASM3C Assay for Tissue Factor Biomarker Activity (AID 2283052).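 Also: cell surface tissue factor protein level read by ELISA.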 Conditions: primary human coronary artery smooth muscle cells; actives raise or lower the signal.

Read-out in test [5]: Interferon-gamma inducible Protein 10 (IP10), CXCL10 (gene 3627)
The test can be described thus: BSK_hDFCGF_IP10: BioMAP Diversity Plus: hDFCGF Assay for Interferon-gamma inducible Protein 10 (IP10) Biomarker Activity (AID 2283053). Conditions: primary human foreskin fibroblasts; actives raise or lower the signal. The procedure, abridged: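 Chemical-treated human skin fibroblasts (primary) were sampled at 24 h for IP-10 by ELISA. Both increases and decreases relative to DMSO were scored.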

Read-out in test [6]: Urokinase-type plasminogen activator receptor (uPAR), PLAUR (gene 5329)
The test can be described thus: BSK_CASM3C_uPAR: BioMAP Diversity Plus: CASM3C Assay for Urokinase-type plasminogen activator receptor (uPAR) Biomarker Activity (AID 2283054).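 Also: cell-surface uPAR protein level quantified by ELISA.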 The settings on record: primary human coronary artery smooth muscle cells; actives raise or lower the signal.

Read-out in test [7]: Vascular cell adhesion molecule 1 (VCAM1), VCAM1 (gene 7412)
The test can be described thus: BSK_CASM3C_VCAM1: BioMAP Diversity Plus: CASM3C Assay for Vascular cell adhesion molecule 1 (VCAM1) Biomarker Activity (AID 2283055).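 Also: VCAM-1 protein level quantified by ELISA on the cells.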 The settings on record: primary human coronary artery smooth muscle cells; actives raise or lower the signal.

Read-out in test [8]: Collagen III, COL3A1 (gene 1281)
The test can be described thus: BSK_hDFCGF_CollagenIII: BioMAP Diversity Plus: hDFCGF Assay for Collagen III Biomarker Activity (AID 2283056). The settings on record: primary human foreskin fibroblasts; actives raise or lower the signal. The procedure, abridged: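 Cells: human foreskin fibroblasts, primary. Dosing followed by 24 h incubation, then ELISA for collagen III. Both increases and decreases scored relative to DMSO.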

Read-out in test [9]: Interleukin-8 (IL8), CXCL8 (gene 3576)
The test can be described thus: BSK_hDFCGF_IL8: BioMAP Diversity Plus: hDFCGF Assay for Interleukin-8 (IL8) Biomarker Activity (AID 2283058). Conditions: primary human foreskin fibroblasts; actives raise or lower the signal. The procedure, abridged: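 IL-8 levels from compound-treated primary human fibroblasts were read by ELISA at 24 h, with DMSO serving as baseline for bidirectional fitting.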

Test [10] in a line: BSK_hDFCGF_Proliferation: Cell Proliferation Assessment in the BioMAP Diversity Plus: hDFCGF Assay (AID 2283059).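 Also: curves fitted for both rise and fall of signal versus DMSO baseline.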 Conditions: primary human foreskin fibroblasts. A digest of the protocol: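 This proliferation readout used SRB total-protein staining of human foreskin fibroblasts […], normalized to DMSO with bidirectional curve fitting.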
Read-out in test [11]: Macrophage colony-stimulating factor (MCSF), CSF1 (gene 1435)
The test can be described thus: BSK_hDFCGF_MCSF: BioMAP Diversity Plus: hDFCGF Assay for Macrophage colony-stimulating factor (MCSF) Biomarker Activity (AID 2283060). Conditions: primary human foreskin fibroblasts; actives raise or lower the signal. A digest of the protocol: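 M-CSF levels, determined by ELISA, are taken at 24 h after dosing human skin fibroblasts. Responses in either direction are fitted with DMSO serving as the baseline.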

The nature of test [12]: BSK_hDFCGF_SRB: Viability Assessment in the BioMAP Diversity Plus: hDFCGF Assay (AID 2283061).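 Also: cells exposed to compound for 24 h before the read.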 The settings on record: primary human foreskin fibroblasts. A digest of the protocol:
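Cells were dosed with test chemical, cultured 24 h, fixed with 10% TCA, then stained with 0.1% SRB and read at 560 nm. The fibroblasts were human foreskin primary cells, and DMSO served as baseline.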

Read-out in test [13]: TIMP metallopeptidase inhibitor 1 (TIMP1), TIMP1 (gene 7076)
The test can be described thus: BSK_hDFCGF_TIMP1: BioMAP Diversity Plus: hDFCGF Assay for TIMP metallopeptidase inhibitor 1 (TIMP1) Biomarker Activity (AID 2283062). The settings on record: primary human foreskin fibroblasts; actives raise or lower the signal. The procedure, abridged: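 Fibroblasts from human foreskin are treated with test chemical and harvested at 24 h. TIMP-1 is quantified by ELISA, and gain or loss of signal is scored against DMSO.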

Read-out in test [14]: Monokine induced gamma interferon (MIG), CXCL9 (gene 4283)
The test can be described thus: BSK_hDFCGF_MIG: BioMAP Diversity Plus: hDFCGF Assay for Monokine induced gamma interferon (MIG) Biomarker Activity (AID 2283063). The settings on record: primary human foreskin fibroblasts; actives raise or lower the signal. A digest of the protocol: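 MIG signal, determined by ELISA, reflects 24 h chemical exposure of human skin primary fibroblasts. DMSO serves as negative control and baseline.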

Read-out in test [15]: Matrix Metallopeptidase 1 (MMP1), MMP1 (gene 4312)
The test can be described thus: BSK_hDFCGF_MMP1: BioMAP Diversity Plus: hDFCGF Assay for Matrix Metallopeptidase 1 (MMP1) Biomarker Activity (AID 2283064). Conditions: primary human foreskin fibroblasts; actives raise or lower the signal. A digest of the protocol: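 ELISA read-out of MMP1 from human foreskin fibroblasts (primary skin cells), 24 h post-dose. Gain or loss of signal was fitted bidirectionally versus DMSO negative control; cytotoxicity was checked by SRB in parallel cultures.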

Read-out in test [16]: Vascular cell adhesion molecule 1 (VCAM1), VCAM1 (gene 7412)
The test can be described thus: BSK_hDFCGF_VCAM1: BioMAP Diversity Plus: hDFCGF Assay for Vascular cell adhesion molecule 1 (VCAM1) Biomarker Activity (AID 2283065).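 As to AC50: VCAM-1 protein level quantified by ELISA after 24 h chemical exposure.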 The settings on record: primary human foreskin fibroblasts; actives raise or lower the signal. A digest of the protocol: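 Cells are dosed, cultured for 24 h, then VCAM-1 is quantified by ELISA; signal increases and decreases are both fitted relative to DMSO.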

Read-out in test [17]: Plasminogen activator inhibitor-1 (PAI1), SERPINE1 (gene 5054)
The test can be described thus: BSK_hDFCGF_PAI1: BioMAP Diversity Plus: hDFCGF Assay for Plasminogen activator inhibitor-1 (PAI1) Biomarker Activity (AID 2283066). The settings on record: primary human foreskin fibroblasts; actives raise or lower the signal. The procedure, abridged: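 Human skin fibroblast cultures receive chemical for 24 h before PAI-1 is measured by ELISA; signal changes are fitted bidirectionally against DMSO-treated wells.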

Read-out in test [18]: Intercellular Adhesion Molecule 1 (ICAM1), ICAM1 (gene 3383)
The test can be described thus: BSK_KF3CT_ICAM1: BioMAP Diversity Plus: KF3CT Assay for Intercellular Adhesion Molecule 1 (ICAM1) Biomarker Activity (AID 2283067). Conditions: primary human keratinocytes with fibroblasts; actives raise or lower the signal. The procedure, abridged: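 Dose the keratinocyte/fibroblast co-culture, wait 24 h, measure ICAM-1 by ELISA, then fit increases or decreases against DMSO. Cytotoxicity is checked in parallel cultures by SRB total-protein staining.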

Read-out in test [19]: Interferon-gamma inducible Protein 10 (IP10), CXCL10 (gene 3627)
The test can be described thus: BSK_KF3CT_IP10: BioMAP Diversity Plus: KF3CT Assay for Interferon-gamma inducible Protein 10 (IP10) Biomarker Activity (AID 2283068). The settings on record: primary human keratinocytes with fibroblasts; actives raise or lower the signal. The procedure, abridged: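 Signal is secreted/surface IP-10 by ELISA in a human primary skin co-culture of keratinocytes and foreskin fibroblasts, taken 24 h post-dosing; DMSO served as negative control.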

Read-out in test [20]: Epidermal growth factor receptor (EGFR), EGFR (gene 1956)
The test can be described thus: BSK_hDFCGF_EGFR: BioMAP Diversity Plus: hDFCGF Assay for Epidermal growth factor receptor (EGFR) Biomarker Activity (AID 2283057). Conditions: primary human foreskin fibroblasts; actives raise or lower the signal. The procedure, abridged:
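Cell-based multiplexed assay in primary human foreskin fibroblasts. EGFR is read by ELISA 24 h after treatment and compared with DMSO controls.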

On to `Oc1ccc(C(c2ccc(O)cc2)C(Cl)(Cl)Cl)cc1`, for which the result in [1], in [4] and in test [7] was inactive. The AC50 in test [2] was 20.9 µM (active); in test [3] it was 15.5 µM (active); in [5], 23.8 µM (active); in [6] it was 11.3 µM (active); in test [8], 11.7 µM (active); in [9], 31.3 µM (active). Besides, the half-maximal activity concentration (AC50) in test [10] was 13.5 µM (active); in test [11] it was 21.5 µM (active); in test [12] it was 29.3 µM (active); in test [13], 14.5 µM (active); in test [14] it was 26.7 µM (active); in test [15], 29.7 µM (active). In addition, the AC50 in test [16] is 20 µM (active); in test [17], 25.4 µM (active); in test [18], 36.4 µM (active); in test [19], 33.2 µM (active).

For `O=C(c1ccc(O)cc1O)c1ccc(O)cc1O`, the result in test [1], in test [2], in test [3], in [4], in [5] and in test [6] was inactive. Further, the outcome in [7], in test [8], in test [9], in test [10], in test [11] and in test [12] was inactive. For the same molecule, the result in test [13], in test [14], in test [15], in test [16], in [17] and in [18] was inactive. Also, the result in test [19] was inactive.

With `CCCCCCC(C)OC(=O)COc1nc(F)c(Cl)c(N)c1Cl` (stereo not given), the AC50 was 25.7 µM (active) in [1]; 35.3 µM (active) in [2]; 29.7 µM (active) in [3]; 13.5 µM (active) in test [5]; 32.8 µM (active) in test [7]; 20 µM (active) in test [8]. For the same molecule, the AC50 in test [9] was 29.6 µM (active); in test [10] it was 6.82 µM (active); in [11], 13.8 µM (active); in test [12] it was 14.9 µM (active); in test [13] it was 26 µM (active); in [14], 15 µM (active). Also, the concentration at half-maximal activity (AC50) is 30.3 µM (active) in test [15], 13.4 µM (active) in [16], 25.8 µM (active) in test [17] and 31.4 µM (active) in test [18]. Moreover, the result in test [4], in test [6], in [20] and in test [19] was inactive.

`COc1c(Cl)ccc(Cl)c1C(=O)O`: the result in test [1], in [2], in test [3], in test [4], in test [5] and in test [6] was inactive. The result in [7], in test [8], in [20], in test [9], in [10] and in test [11] was inactive. For the same molecule, the outcome in [12], in test [13], in test [15], in test [16], in test [17] and in test [18] was inactive. Further, the result in test [19] was inactive.

Regarding `COC(=O)c1c(Cl)nn(C)c1S(=O)(=O)NC(=O)Nc1nc(OC)cc(OC)n1`, the outcome in test [1], in test [2], in test [3], in test [4], in test [5] and in test [6] was inactive. In addition, the outcome in test [7], in test [8], in [20], in [9], in test [10] and in test [11] was inactive. The outcome in [12], in test [13], in test [14], in test [15], in test [16] and in test [17] was inactive. For the same molecule, the result in [18] was inactive. Further, the half-maximal activity concentration (AC50) in [19] was 20 µM (active).

In the case of `CC(C)(c1ccc(O)cc1)c1ccc(O)cc1`, the outcome in test [1], in test [2], in [3], in [4], in test [5] and in [6] was inactive. Moreover, the outcome in test [7], in test [8], in [9], in [11], in test [12] and in test [13] was inactive. The result in test [14], in test [15], in test [16], in test [17], in test [18] and in test [19] was inactive. The AC50 in [3] is 8.47 µM (active); in test [5] it was 14.4 µM (active); in [8], 6.87 µM (active) and 25.7 µM (active); in test [10], 26.2 µM (active) [middle of 4 runs]; in [16], 8.38 µM (active).
